Source: PubChem BioAssay (EPA / NIEHS)
Results filed as inconclusive are left out. Active and inactive are the calls of the source. Rule for the calls: active = hit-call score of the fitted dose curve at least 0.9, where 1 is the maximum; inconclusive = response in the unintended direction; inactive = score below 0.9.

Assay: Tanguay_ZF_120hpf_SOMI_legacy: (Legacy) Oregon State University Tanguay Lab 120 Hour Post-fertilization zebrafish Assay for Somite Malformation (AID 2283647)
Protocol: Tanguay_ZF_120hpf_legacy is a whole embryo, multiplexed endpoint assay using zebrafish larvae exposed for 120 hours post fertilization on a 96-well plate.Tanguay_ZF_120hpf_SOMI_legacy is one of one assay component(s) measured or calculated from the Tanguay_ZF_120hpf_legacy assay. It is designed to make measurements of zebrafish development as detected with brightfield microscopy of developing zebrafish embryos.Data from the assay component Tanguay_ZF_120hpf_SOMI_legacy was analyzed into 1 assay endpoints. This assay endpoint, Tanguay_ZF_120hpf_SOMI_legacy, was analyzed in the positive analysis fitting direction relative to DMSO as the negative control and baseline of activity. Using a type of morphology reporter, gain-of-signal activity can be used to understand changes in developmentals as they relate to the whole embryo. To generalize the intended target to other relatable targets, this assay endpoint is annotated to the zebrafish development intended target family, where the subfamily is somitogenesis.
Zebrafish husbandry: Tropical 5D wild-type adult zebrafish were housed in at an approximate density of 1000 per 100 gallon tank at the Sinnhuber Aquatic Research Laboratory, Oregon State University, Corvallis, OR. Each tank was kept at standard laboratory conditions of 28C on a 14-h light/10-h dark photoperiod in fish water consisting of reverse osmosis water supplemented with a commercially available salt (Instant Ocean). Spawning funnels were placed into the tanks the night prior, and embryos were collected and staged. To increase bioavailability, the chorion was enzymatically removed using pronase (63.6mg/ml, >/= 3.5U/mg, Sigma-Aldrich: P5147) at 4 hours post fertilization (hpf) using a custom automated dechorionator.Chemical exposures: Six hpf dechorionated embryos were placed 1 embryo per well in a 96-well plate prefilled with 90 ul of EM using automated embryo placement systems (AEPS). Ten microliters of each row of dilution plate 2 was added to 2 exposure plates. The final DMSO concentration used was 0.64% (vol/vol). Thirty-two embryos were also exposed to 5uM trimethyltin chloride (positive control). Plates were sealed to prevent evaporation and foil covered to reduce light exposure and kept in a 28C incubator. Embryos were statically exposed until 120 hpf. At 24 hpf, embryos were assessed for photomotor response using a custom photomotor response analysis tool (PRAT) and for developmental toxicity endpoints (MO24: mortality at 24 hpf, DP: developmental progression, SM: spontaneous movement, and NC: notochord distortion). At 120 hpf, locomotor activity was measured using Viewpoint Zebralab and assessed for 18 endpoints. Zebrafish acquisition and analysis program (ZAAP), a custom program designed to inventory, acquire, and manage zebrafish data, was used to collect developmental endpoints as either present or absent (i.e., binary responses were recorded). If mortality occurred for an embryo (at either 24 or 120 hpf), the non-mortality endpoints were not measured.

SMILES | outcome | AC50
O=C(O)COc1nc(Cl)c(Cl)cc1Cl | inactive | –
O=C(O)c1nc(Cl)ccc1Cl | inactive | –
CCCCNC(=O)n1c(NC(=O)OC)nc2ccccc21 | inactive | –
C=CCC1=C(C)[C@@H](OC(=O)[C@@H]2[C@@H](C=C(C)C)C2(C)C)CC1=O | inactive | –
CNC(=S)S | inactive | –
C#CCOS(=O)OC1CCCCC1Oc1ccc(C(C)(C)C)cc1 (stereo not given) | inactive | –
OC(c1ccc(Cl)cc1)(c1cncnc1)c1ccccc1Cl (stereo not given) | inactive | –
CCCC1COC(Cn2cncn2)(c2ccc(Cl)cc2Cl)O1 (stereo not given) | inactive | –
COC(=O)c1ccccc1C(=O)OC | inactive | –
COC(=O)N(OC)c1ccccc1COc1ccn(-c2ccc(Cl)cc2)n1 | inactive | –
COP(N)(=O)SC (stereo not given) | inactive | –
CCCCOC(=O)c1ccccc1C(=O)OCCCC | inactive | –
CCOC(=O)CC(SP(=S)(OC)OC)C(=O)OCC (stereo not given) | – | 32 µM (active)
CC(C)C1(C)N=C(c2nc3ccccc3cc2C(=O)O)NC1=O (stereo not given) | inactive | –
COc1nc(NC(C)C)nc(NC(C)C)n1 | inactive | –
Fc1ccc(Oc2ccnc3cc(Cl)cc(Cl)c23)cc1 | inactive | –
CN(C)C(=S)SSC(=S)N(C)C | inactive | –
COc1ccc(C(c2ccc(OC)cc2)C(Cl)(Cl)Cl)cc1 | inactive | –
N#Cc1cc(Br)c(O)c(Br)c1 | inactive | –
CCc1nn(C)c(C(=O)NCc2ccc(C(C)(C)C)cc2)c1Cl | inactive | –

SMILES | outcome | AC50
CCOC(=O)C(Cl)Cc1cc(-n2nc(C)n(C(F)F)c2=O)c(F)cc1Cl (stereo not given) | – | 2.22 µM (active)
CC1COC(Cn2cncn2)(c2ccc(Oc3ccc(Cl)cc3)cc2Cl)O1 (stereo not given) | inactive | –
CCCCNC(=O)OCC#CI | inactive | –
CCNc1nc(Cl)nc(NCC)n1 | inactive | –
CCOc1cc(Oc2ccc(C(F)(F)F)cc2Cl)ccc1[N+](=O)[O-] | inactive | –
COc1cnc(OC)n2nc(NS(=O)(=O)c3c(OCC(F)F)cccc3C(F)(F)F)nc12 | inactive | –
CCOP(=S)(OCC)SCn1c(=O)oc2cc(Cl)ccc21 | inactive | –
Cc1ccc(-c2c(Cl)nc(C#N)n2S(=O)(=O)N(C)C)cc1 | inactive | –
Cc1c(F)c(F)c(COC(=O)C2C(/C=C(\Cl)C(F)(F)F)C2(C)C)c(F)c1F (stereo not given) | inactive | –
Cc1cc(Cl)ccc1OCC(=O)O | inactive | –
N#CC(CCc1ccc(Cl)cc1)(Cn1cncn1)c1ccccc1 (stereo not given) | inactive | –
CCON=C(CC)C1=C(O)CC(c2c(C)cc(C)cc2C)CC1=O (stereo not given) | inactive | –
COP(=S)(OC)Oc1nc(Cl)c(Cl)cc1Cl | inactive | –
Oc1ccccc1-c1ccccc1 | inactive | –
COC(=O)C(C)Oc1ccc(Oc2ccc(Cl)cc2Cl)cc1 (stereo not given) | inactive | –
C=CCC1=C(C)C(OC(=O)C2C(C=C(C)C)C2(C)C)CC1=O (stereo not given) | inactive | –
CCNc1nc(Cl)nc(NC(C)C)n1 | inactive | –
CCCCC(CC)COC(=O)c1ccccc1C(=O)OCC(CC)CCCC (stereo not given) | inactive | –
COC(=O)C=C(C)OP(=O)(OC)OC | inactive | –
CON(C)C(=O)Nc1ccc(Cl)c(Cl)c1 | inactive | –
